RN4220 kill: growth inhibition of S. aureus RN4220, primary screen, OD600; 16 h; inhibition, % (concentration not given with the values); 330,000 tested, 0.33% active; AID 1259311, 2017; in the data active means inhibition above about 85%;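 further: plate controls were untreated cells for no effect and reference antibiotic for full effect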
Mtb hypoxia rep: PubChem AID 1159583; M. tuberculosis hypoxia-regulated fluorescent reporter, fluorescence; fluorescence inhibition, % (concentration not given with the values); 300,000 tested, 0.1% active; in the data active means fluorescence inhibition mostly above about 23%, no sharp cut-off; inactive means mostly below about 17%
ugtP null kill: growth inhibition of ugtP-null S. aureus, primary screen, RN4220 ugtP deletion, OD600; 16 h; growth inhibition, % (concentration not given with the values); 330,000 tested, 0.54% active; AID 1259309, 2017; in the data active means growth inhibition above about 68%;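 further: plate controls were untreated wells for no effect and antibiotic for full effect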
PriA SSB inh: inhibitors of Klebsiella pneumoniae PriA binding to SSB C-terminal tail, primary screen, biochemical, AlphaScreen | PriA–SSB C-terminal tail interaction (Klebsiella pneumoniae) | AlphaScreen SSBct-PriA binding, biotinylated peptide | inhibition, % at 33 µM | 430,000 tested, 0.6% active | AID 1272365, 2023; in the data active means inhibition mostly above about 37%, no sharp cut-off; inactive means mostly below about 20%;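 further: plate controls were negative control peptide for no effect and reference peptide for full effect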
Starred values were filed as active, the others as inactive; . = no result given. The list is not random: actives were taken first. Their share in the collection is about 1.1%.

SMILES | RN4220 kill | Mtb hypoxia rep | ugtP null kill | PriA SSB inh
Oc1ccccc1-c1ccn[nH]1 | 3.0 | 7.6 | 0.6 | 9.2
Clc1c(-c2nnc(SC/C=C/c3ccccc3)o2)sc2ccccc12 | . | . | . | -11.0
CCCCn1c(NC(=O)c2ccccc2Cl)c(C#N)c2nc3ccccc3nc21 | 44.5 | -4.9 | 25.7 | 36.2
O=C(Nc1nnc(-c2ccccc2Cl)o1)c1ccc(S(=O)(=O)N2CCCCCC2)cc1 | 99.7* | -4.6 | 96.2* | -0.4
CC(=O)NCC(=O)N1CC[C@H](n2cc(-c3ccccc3)nn2)C1 | . | . | . | -25.0
CCCCCCCCC#Cc1nc(C)ccc1OC | 5.5 | 5.9 | 37.4 | -38.5
COc1cc(C(=O)NN=Cc2ccc3c(c2)c2ccccc2n3C)ccc1O | 90.7* | 12.9 | 85.8* | 0.7
O=C(Nc1ccc(CN2CCN(c3ccccn3)CC2)cc1)Nc1ccc2c(c1)OCO2 | . | . | . | 50.0*
O=C(c1ccco1)N(CCCn1ccnc1)c1nc2ccccc2s1 | . | . | . | 72.2*
Cc1ccc(S(=O)(=O)N2[C@@H](c3ccc(C(C)(C)C)cc3)C(C(=O)O)=CC[C@H]2c2ccc(Cl)cc2)cc1 | 98.6* | -3.5 | 79.6 | -7.8
S=c1[nH]nc(-c2ccccn2)n1N=Cc1ccc(Br)s1 | . | . | . | 79.2*
COc1ccccc1NC(=O)CSc1nnc(-c2ccccc2)n1Cc1ccco1 | . | . | . | 54.9*
CC(C)CN(C(=O)c1ccco1)c1nc2ccccc2s1 | 2.9 | 8.4 | 4.1 | -23.2
CCn1cc(CN2CCC(C(=O)Nc3cccc(-c4cccc(OC)c4)c3)CC2)cn1 | -0.9 | -0.2 | 1.5 | -2.5
CC(=O)Nc1ccc2nc(NC(=O)C3CCN(S(C)(=O)=O)CC3)sc2c1 | . | . | . | -5.0
CCn1cc(C(=O)O)c(=O)c2cc(F)c(N3CCN(C(=S)Nc4ccc(OC)cc4)CC3)cc21 | 80.4 | 13.1 | 79.0 | 0.0
CCCCOc1ccc(C(N)=NO)cc1 | . | . | . | -11.9
O=C(NN=Cc1c(O)n(C2CCCCC2)c(=S)[nH]c1=O)c1ccccc1 | . | . | . | 13.0
COc1cc(C(=O)NCCSc2ccc(Cl)cc2)cc(OC)c1OC | 0.5 | -9.5 | -5.4 | -10.3
O=C(CSc1nc2ccccc2[nH]1)NN=C/C=C\c1ccccc1[N+](=O)[O-] | 97.8* | 5.9 | 96.9* | 7.2
COc1ccc(CCNS(=O)(=O)c2ccc3c(c2)CCN3C(=O)C2CC2)cc1OC | 0.7 | . | 4.2 | 13.1
CC(C)c1ccc(OCC(=O)NNC(=S)NC(=O)c2ccco2)c(Br)c1 | 26.1 | 15.3 | 8.8 | 2.3
N#Cc1cccnc1N1CCC(CNC(=O)Nc2cccc(C(F)(F)F)c2)CC1 | . | . | . | -2.0
NC(=O)[C@@H]1CCCNc2c(I)cc([N+](=O)[O-])cc2C(=O)N[C@@H](Cc2ccccc2)C(=O)N[C@@H](Cc2cnc[nH]2)C(=O)N1 | . | . | . | 40.5*
O=C(c1ccccc1C(F)(F)F)N1CCN(c2ccc(-c3ccccn3)nn2)CC1 | . | . | . | 150.0*
SMILES | RN4220 kill | Mtb hypoxia rep | ugtP null kill | PriA SSB inh
CC1(C)CC(OC(=O)c2ccccc2C(=O)OC2CC(C)(C)NC(C)(C)C2)CC(C)(C)N1 | . | . | . | -6.0
COc1ccc(-c2sc3ccc(OC)cc3c2-c2ccc(O)cc2)cc1 | 76.0 | 2.8 | 100.1* | 1.2
COc1ccc(N2CCN(C(=O)c3ccc(Cn4nc(C)c([N+](=O)[O-])c4C)o3)CC2)cc1 | -0.6 | -5.1 | 8.8 | 47.5*
O=C(O)c1cc(-n2cccn2)ccn1 | . | . | . | 75.0*
CSc1nc2c(c(-c3ccccc3)c1C#N)CCC2 | -4.5 | 9.1 | 83.4* | -75.3
Cc1ccc(SCCc2cc[n+](CC(=O)c3ccccc3)cc2)cc1 | 3.1 | 11.0 | 7.5 | 17.3
O=C(c1ccc(CS(=O)Cc2ccc(Cl)cc2)o1)N1CCN(c2ccc(F)cc2)CC1 (configuration not stated) | -3.8 | 6.6 | 90.0* | 7.7
COCCN(Cc1ccoc1)S(C)(=O)=O | . | . | . | -5.0
c1ccc(-c2ccccn2)nc1 | 7.0 | 5.4 | -1.2 | 7.2
Cc1ccc(C)n1-c1ccc(C(=O)Nc2nc(-c3ccccn3)cs2)cc1 | . | . | . | 81.2
O=C(c1ccc(CS(=O)Cc2ccc(Cl)cc2)o1)N1CCN(c2cccc(Cl)c2)CC1 (configuration not stated) | -7.7 | 0.2 | 92.7* | 7.6
O=C(O)c1ccccc1NS(=O)(=O)c1ccc(NN=Cc2cccc(Cl)c2)c([N+](=O)[O-])c1 | -11.5 | 7.8 | 89.5* | 30.9
COC(=O)c1ccc(C)c(-n2c(N)c(C(=O)NCc3ccco3)sc2=S)c1 | . | . | . | 31.0
N#Cc1ccccc1NC(=O)C(=O)NCc1ccc(C(=O)c2ccco2)s1 | . | . | . | -12.0
CCN1C(=O)Cc2cc(NC(=O)c3ccco3)ccc21 | . | . | . | 10.0
CCCCCCCCCCCCCCCC[n+]1ccc(C=NO)cc1 | 100.6* | 12.4 | 100.6* | -4.0
CCOc1ccccc1C=C1SC(=S)NC1=O | 95.2* | 8.3 | 96.6* | 1.5
CC1(S(=O)(=O)O)CC(=O)c2ccccc2C1=O (configuration not stated) | 24.5 | 9.1 | 13.1 | 82.9*
O=S(=O)(Nc1ccccc1O)c1ccc(-c2ccccc2)cc1 | 12.9 | 14.3 | -11.2 | 10.7
Cc1ccc(Nc2cc(C)nc3c(C)c(C)cc([N+](=O)[O-])c23)cc1 | . | . | . | 66.0*
O=C(C=Cc1ccco1)NC(=S)Nc1cc(C(F)(F)F)ccc1N1CCOCC1 | -4.3 | -0.8 | 95.9* | .
Cc1cc(C)n(-c2ccc(CCC(=O)N3CCC(F)(F)CC3)cc2)n1 | . | . | . | 3.0
Cc1ccc(S(=O)(=O)Nc2ccc3c(c2)N(CCC(C)C)C(=O)C(C)(C)CO3)cc1 | . | . | . | 15.0
CS(=O)(=O)N1CCN(c2ccc([N+](=O)[O-])c(N3CCOCC3)c2)CC1 | -16.0 | 9.5 | -5.9 | 4.1
CN1CCN(c2oc(COc3ccc(-c4ccccc4)cc3)nc2C#N)CC1 | -5.0 | 21.1 | 0.5 | 59.9*
SMILES | RN4220 kill | Mtb hypoxia rep | ugtP null kill | PriA SSB inh
Cc1ccc(Nc2c(-c3ccccn3)nc3cc(C)ccn23)cc1 | 100.4* | 22.6 | 100.3* | 97.0
COc1ccc(C(=O)Nc2cc(C)nn2-c2nc3c(cnn3-c3ccc(F)cc3)c(=O)[nH]2)cc1OC | . | . | . | 53.0*
CC(=O)C(=NNc1ccccc1)Sc1cccc2cccnc12 | 7.3 | 14.0 | 8.2 | 13.7
CC(=NNC(=O)c1cc(-c2cccs2)nc2ccccc12)c1ccccn1 | 6.4 | 10.6 | -2.6 | 85.1*
CC(Sc1nnnn1-c1ccc(Cl)cc1)C(=O)Nc1sc2c(c1C#N)CCCC2 (configuration not stated) | . | . | . | 1.0
Cn1c(SCC(=O)NN=C/C=C\c2ccccc2[N+](=O)[O-])nc2ccccc21 | 5.7 | 0.5 | -1.1 | 9.6
C[C@H](Oc1ccccc1)C(=O)N1CCN=C1SCc1ccc(C(F)(F)F)cc1 | . | . | . | -12.0
CC[n+]1c(/C=C/c2ccc(N(C)C)cc2)ccc2ccccc21 | 98.2* | 10.5 | 96.1* | 14.7
CC1CCC(C(C)C)C(OC(=O)Cn2c(-c3ccc(Cl)cc3)[n+](C)c3ccccc32)C1 (configuration not stated) | 100.3* | . | 99.9* | -1.4
Cc1ncc2c(SCC(=O)NCc3ccc(F)cc3)ncnc2n1 | . | . | . | -12.0
O=C(CSc1ncc(-c2ccccc2)n1-c1ccccc1)NCc1ccco1 | 8.1 | 11.1 | 29.9 | 52.2*
NC(N)=NS(=O)(=O)c1ccc(NC(=S)NC(=O)/C=C/c2cccs2)cc1 | 3.4 | 10.4 | 84.6* | -8.6
